Compound activity: PubChem, National Center for Advancing Translational Sciences (NCATS)
Shown are actives, neighbours in structure and some others; about 21% of the full set was active somewhere.
ELG1 repair inh: ELG1-dependent DNA repair inhibition. HEK293T ELG1-luciferase reporter, luminescence, 16 h; DNA damage induced by 5-fluorouridine. Potency, µM (titrated, usually from 46.1 µM), for inactives: top-dose activity change, negative = inhibition, actives largely listed as inhibitors. hit rate 2.3% among 330,000. AID 504467; also: potency is read from the fitted curve at half-maximal effect; nearly all actives have a fitted effect of over 55% in size
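DMSO vehicle served as the neutral condition. Each well held 2,000 cells given 5-fluorouridine plus compound; after 16 hr at 37 °C/5% CO2, ONE-Glo was added and luciferase measured 30 min later.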
DT40 TDP1 CPT: DT40-hTDP1 cell growth loss with CPT; chicken DT40 Tdp1-/-;hTDP1 cells + 20 nM CPT, ATP luminescence, 48 h; Potency, µM (highest dose often 46.2 µM), for the others: at the top dose activity change, negative = growth inhibition, hits mostly inhibitors; hit rate 12% among 420,000; also: potency is read from the fitted curve at half-maximal effect; nearly all actives have a fitted effect of over 55% in size
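Chicken DT40 Tdp1-/- cells stably complemented with human TDP1 were seeded at 400 cells/well in medium containing 20 nM camptothecin, exposed to pin-transferred compounds, and grown at 37 °C for at least 48 hr. Viability was read as ATP luminescence.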
DT40 TDP1 no CPT: qHTS for Inhibitors of human tyrosyl-DNA phosphodiesterase 1 (TDP1): qHTS in cells in absence of CPT; AID 686978, 2013; DT40 Tdp1-/- hTDP1 cells, no CPT, ATP luminescence, 48 h; hit rate 15% among 420,000; Potency, µM (doses to about 46.2 µM), without a hit: at the top dose activity change, negative = growth inhibition, usual class: inhibitors; also: potency is read from the fitted curve at half-maximal effect; nearly all actives have a fitted effect of over 55% in size
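Stably hTDP1-transfected Tdp1-null chicken DT40 cells were treated with library compounds minus camptothecin and grown for at least 48 hr at 37 °C, after which cellular ATP was quantified by luminescence.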
RORg inh: blocks mouse ROR gamma transcriptional activity; P51450; Drosophila S2 Gal4-RORgamma UAS-luciferase reporter, 20 h; Potency, µM (series often up to 53.6 µM), for inactives: top-dose activity change, negative = inhibition, usual class: inhibitors; hit rate 5.4% among 310,000; also: potency is read from the fitted curve at half-maximal effect; nearly all actives have a fitted effect of over 60% in size
Target sequence (P51450 whole entry, looked up, the tested form may be a part): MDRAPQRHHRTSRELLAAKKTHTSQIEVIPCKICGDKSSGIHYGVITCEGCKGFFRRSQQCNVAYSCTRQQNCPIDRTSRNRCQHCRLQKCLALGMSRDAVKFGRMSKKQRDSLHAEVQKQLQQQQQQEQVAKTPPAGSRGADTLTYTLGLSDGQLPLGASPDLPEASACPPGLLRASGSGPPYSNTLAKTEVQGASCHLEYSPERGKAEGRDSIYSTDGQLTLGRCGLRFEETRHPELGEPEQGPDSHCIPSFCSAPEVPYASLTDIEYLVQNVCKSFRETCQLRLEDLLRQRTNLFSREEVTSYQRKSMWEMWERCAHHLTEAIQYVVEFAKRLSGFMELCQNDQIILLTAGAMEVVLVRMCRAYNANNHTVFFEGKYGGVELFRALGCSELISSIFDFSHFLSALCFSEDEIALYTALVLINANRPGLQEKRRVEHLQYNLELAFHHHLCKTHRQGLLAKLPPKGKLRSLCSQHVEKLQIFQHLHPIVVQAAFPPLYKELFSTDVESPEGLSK
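Read-out: Photinus luciferase luminescence; inhibitors lower reporter signal. Insect Schneider cells with Gal4-ROR gamma fusion under metallothionein promoter, UAS reporter; 700 uM final copper sulfate induction, 20 hr, ambient temperature.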
IL-1B inflam inh: inflammasome signaling inhibition, IL-1 beta readout; THP-1 LPS/ATP IL-1B secretion, AlphaLISA, 16 h; active compounds read low; hit rate 4.7% among 360,000; activity change, % at 57.5 µM; AID 743279; in the data active = activity change below about -50%; inconclusive = mostly about -30% to -49%
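THP-1 cells pretreated 1 hr with compounds (up to 57.5 uM final), then stimulated with LPS (250 ng/mL final) plus ATP (1.25 mM final); secreted IL-1B measured by AlphaLISA after 16 hr, decreased signal indicating inhibition.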
VP16 counter: Gal4-VP16 reporter inhibition counter-screen | Potency, µM (doses to about 53.6 µM), for the others: at the top dose activity, negative = inhibition, hits mostly inhibitors | Drosophila S2 Gal4-VP16 UAS-luciferase, luminescence, 20 h | AID 2546 | hit rate 3.5% among 310,000;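 also: Gal4-VP16 expression switched on by copper sulfate through the metallothionein promoter; potency is read from the fitted curve at half-maximal effect; nearly all actives have a fitted effect of over 50% in size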
Active calls of the source: *; u = inconclusive; x = not tested or not shown; [ ] = another dose, or the depositor's remark. Unless noted, calls follow the shape of the dose curve; as a rule, active = well fitted curve in the direction sought with a large enough effect; inconclusive = small, poorly fitted or top-dose-only effect, or another doubt; inactive = no such curve, though single readings can be large; an effect the other way counts as inactive or inconclusive. % is scaled to controls: 0 for no effect and ±100 for the full control effect.

SMILES	ELG1 repair inh	DT40 TDP1 CPT	DT40 TDP1 no CPT	RORg inh	IL-1B inflam inh	VP16 counter
COc1ccc(CCNC(=O)c2cc(C(=O)c3cc(C)ccc3O)cn(CCc3ccc(OC)cc3)c2=O)cc1	13µM*	u	u	34.1%	0.0	-21.4%
CCN(CC(=O)Nc1cccc(C(C)=O)c1)S(=O)(=O)c1ccc(OC)cc1	0.0%	1.6%	u	-28.6%	3.9	6.0%
Cc1ccc2c(c1)c1c3n2CCN(C(=O)CN2CCN(C)CC2)C3CCC1 (stereo unspecified)	16.6%	u	16.4µM*	-1.8%	-21.6	-5.9%
COc1cc(-c2noc(-c3ccc(N4CCN(C)CC4)c([N+](=O)[O-])c3)n2)cc(OC)c1OC	x	3.26µM*	3.26µM*	x	x	x
C[C@@H]1CN([C@H](C)CO)C(=O)c2cc(C#CC3CC3)cnc2O[C@H]1CN(C)S(C)(=O)=O	x	-12.8%	-15.8%	x	11.7	x
COc1ccc(OCc2cc(C(=O)NCC(C)(C)N3CCOCC3)no2)c(Cl)c1	15.0%	23.1µM*	20.6µM*	-8.0%	0.7	-15.0%
COc1cc(NC(=O)CN2CCC(Cc3ccccc3)CC2)c(C)cc1[N+](=O)[O-]	26.6%	7.31µM*	8.2µM*	5.1%	17.4	u
Cc1nnc(-c2ccccc2)c(=O)n1/N=C/c1c(O)ccc2ccccc12	u	4.11µM*	5.17µM*	u	107.9	17.8µM*
C1CCC(CNc2c3c(nc4nnnn24)CCCC3)CC1	-2.2%	u	11.6µM*	7.8%	-9.4	7.8%
COc1ccc(C(=O)Nc2cccc(-c3nc4ncccc4o3)c2C)cc1	0.0%	-9.6%	u	u	-17.7	-8.8%
CNc1nnc(-c2ccc(C)cc2)c2ccccc12	4.0%	u	u	35.9%	29.3	10.9%
COc1ccc(C(=O)Nc2ccc(Cl)c(S(=O)(=O)N3CCOCC3)c2)cc1	9.2µM*	u	u	x	-75.0*	x
Cc1ccc(CS/C(Nc2ccccc2C)=C(\C#N)C(=O)NCc2ccco2)c(C)c1	14.6µM*	u	u	-0.9%	-13.6	-2.1%
Cc1cccc(NC(=S)N2CCCCC2c2cccnc2)c1C (stereo unspecified)	-9.1%	11.1%	9.8%	-28.3%	22.0	7.7%
OC(COCc1ccc(Cl)cc1)CN1CCN(CC(O)COCc2ccc(Cl)cc2)CC1 (stereo unspecified)	20.6µM*	18.4µM*	14.6µM*	-8.5%	u	-3.8%
O=[N+]([O-])c1ccc(NS(=O)(=O)c2ccc(Cl)c(Cl)c2)cc1	x	9.2µM*	10.3µM*	x	-27.0	x
COc1cc(C(=O)N2CCC2(C)C(=O)O)cc(OC)c1OC (stereo unspecified)	x	-5.4%	-12.4%	x	12.1	x
N#CC1=C(N)Oc2cc(O)ccc2C1c1cccnc1 (stereo unspecified)	8.0%	-3.3%	-12.4%	1.1%	-9.0	-2.5%
O=C(O)CCS(=O)(=O)c1nc(-c2cccs2)cc(C(F)(F)F)n1	0.0%	10.3µM*	14.6µM*	u	-28.9	u
CCN(CC)C(=O)[C@H]1CC(CC(=O)NCc2ccco2)C(=O)N2CCc3c([nH]c4ccc(OC)cc34)[C@]12C (stereo partly specified)	-0.3%	-14.6%	-24.8%	x	-5.1	x
O=c1oc2cc(O)ccc2cc1-c1ccc2c(c1)OCCO2	x	12.9%[9.04 µM]	-1.9%[9.04 µM]	-16.8%	x	-27.6%
CS(=O)(=O)N1CCC2(CC1)CN(C(=O)Nc1cccc(F)c1)C2	x	-6.0%	-25.2%	0.9%	x	-5.4%
O=c1cc(O)c2c([nH]1)CCC2	x	-5.3%	-12.3%	x	x	x
c1ccc(-c2cn3nc(-c4ccccc4)c(-c4ccccc4)nc3n2)cc1	5.7%	u	u	22.4µM*	-55.3*	-3.0%
Cc1ccc(-c2csc(Nc3ccccn3)n2)cc1	u	u	u	26.3%[1.91 µM]	-77.4*	u
Cc1ccccc1CNC(=O)c1ccc(NC(=O)c2nsc3ccccc23)cc1	x	14.6µM*	11.6µM*	x	x	x
